Measurements from PubChem BioAssay (EPA / NIEHS).
Activity calls are given as the source filed them. Rule for the calls: active = hit-call score of the fitted dose curve at least 0.9, where 1 is the maximum; inactive = score below 0.9.

Columns and labels:
[1] = read-out: Human Leukocyte Antigen - DR isotype (HLADR), HLA-DRA (gene 3122); experiment: BSK_CASM3C_HLADR: BioMAP Diversity Plus: CASM3C Assay for Human Leukocyte Antigen - DR isotype (HLADR) Biomarker Activity (AID 2283043); conditions: primary human coronary artery smooth muscle cells; actives raise or lower the signal;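 note: cell-surface HLA-DR protein level quantified by ELISA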
[2] = read-out: Macrophage colony-stimulating factor (MCSF), CSF1 (gene 1435); experiment: BSK_CASM3C_MCSF: BioMAP Diversity Plus: CASM3C Assay for Macrophage colony-stimulating factor (MCSF) Biomarker Activity (AID 2283044); conditions: primary human coronary artery smooth muscle cells; actives raise or lower the signal;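 note: M-CSF protein amount quantified by ELISA after 24 h exposure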
[3] = read-out: Low-density lipoprotein receptor (LDLR), LDLR (gene 3949); experiment: BSK_CASM3C_LDLR: BioMAP Diversity Plus: CASM3C Assay for Low-density lipoprotein receptor (LDLR) Biomarker Activity (AID 2283045); conditions: primary human coronary artery smooth muscle cells; actives raise or lower the signal;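 note: LDLR protein level on the cell surface quantified by ELISA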
[4] = read-out: Monocyte Chemoattractant Protein-1 (MCP1), CCL2 (gene 6347); experiment: BSK_CASM3C_MCP1: BioMAP Diversity Plus: CASM3C Assay for Monocyte Chemoattractant Protein-1 (MCP1) Biomarker Activity (AID 2283046); conditions: primary human coronary artery smooth muscle cells; actives raise or lower the signal;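 note: MCP-1 level quantified by ELISA 24 h after dosing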
[5] = BSK_CASM3C_Proliferation: Cell Proliferation Assessment in the BioMAP Diversity Plus: CASM3C Assay (AID 2283047); conditions: primary human coronary artery smooth muscle cells;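 note: sulforhodamine B total protein stain as relative cell number at 560 nm; sub-confluent cells exposed 48 h before staining; fitted both ways against DMSO so gain or loss of cell number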
[6] = read-out: Monokine induced gamma interferon (MIG), CXCL9 (gene 4283); experiment: BSK_CASM3C_MIG: BioMAP Diversity Plus: CASM3C Assay for Monokine induced gamma interferon (MIG) Biomarker Activity (AID 2283048); conditions: primary human coronary artery smooth muscle cells; actives raise or lower the signal;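 note: MIG protein level measured by ELISA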
[7] = read-out: serum amyloid A (SAA), SAA1 (gene 6288); experiment: BSK_CASM3C_SAA: BioMAP Diversity Plus: CASM3C Assay for serum amyloid A (SAA) Biomarker Activity (AID 2283049); conditions: primary human coronary artery smooth muscle cells; actives raise or lower the signal;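 note: SAA protein level quantified by ELISA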
[8] = BSK_CASM3C_SRB: Viability Assessment in the BioMAP Diversity Plus: CASM3C Assay (AID 2283050); conditions: primary human coronary artery smooth muscle cells;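 note: total protein by SRB staining as cytotoxicity measure in parallel cultures; cells exposed to compound for 24 h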
[9] = read-out: Thrombomodulin, THBD (gene 7056); experiment: BSK_CASM3C_Thrombomodulin: BioMAP Diversity Plus: CASM3C Assay for Thrombomodulin Biomarker Activity (AID 2283051); conditions: primary human coronary artery smooth muscle cells; actives raise or lower the signal;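 note: thrombomodulin protein level measured by ELISA 24 h after dosing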
[10] = read-out: Tissue Factor, F3 (gene 2152); experiment: BSK_CASM3C_TissueFactor: BioMAP Diversity Plus: CASM3C Assay for Tissue Factor Biomarker Activity (AID 2283052); conditions: primary human coronary artery smooth muscle cells; actives raise or lower the signal;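 note: cell surface tissue factor protein level read by ELISA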

Measured: AC50

O=C1CCC(C2CCCCC2)CC1
inactive: [1] | [2] | [3] | [4] | [5] | [6] | [7] | [8] | [9] | [10]

CCN(Cc1cccc(S(=O)(=O)O)c1)c1ccc(C(=C2C=CC(=[N+](CC)Cc3cccc(S(=O)(=O)O)c3)C=C2)c2ccccc2S(=O)(=O)[O-])cc1
inactive: [1] | [2] | [3] | [4] | [5] | [6] | [7] | [8] | [9] | [10]

O=C1c2ccccc2C(=O)N1CCc1noc(-c2ccc(CN3CCCCCC3)s2)n1
inactive: [1] | [2] | [4] | [5] | [6] | [7] | [8] | [9] | [10]
active: [3] 27.1 µM

COc1cc(C(=O)NC2CCN(C)CC2)ccc1Nc1ncc2c(n1)N(C1CCCC1)CC(F)(F)C(=O)N2C
active: [1] 9.13 µM | [2] 18.6 µM | [3] 6.15 µM | [4] 25.1 µM | [5] 1.67 µM | [6] 20.8 µM | [7] 31.9 µM | [8] 27.5 µM | [10] 14.2 µM
inactive: [9]

NC(=O)c1nc(-c2cccc(-c3cc(F)ccc3OCC(F)(F)C(F)(F)F)c2)n[nH]1
active: [1] 28.7 µM | [5] 31.4 µM
inactive: [2] | [3] | [4] | [6] | [7] | [8] | [9] | [10]

CN(C)C(=O)C1(N2CCCCC2)CCN(CC[C@@]2(c3ccc(Cl)c(Cl)c3)CN(C(=O)c3ccccc3)CCO2)CC1
active: [1] 18.1 µM | [2] 31.3 µM | [3] 4.45 µM | [4] 28.6 µM | [5] 15.7 µM | [6] 29.9 µM | [7] 33.3 µM | [8] 27.2 µM | [9] 34.7 µM | [10] 31 µM

O=c1c(-c2ccc(O)cc2)coc2cc(O)cc(O)c12
inactive: [2] | [3] | [6] | [8] | [10]
active: [1] 27.6 µM | [4] 28.6 µM | [5] 11.7 µM | [7] 20 µM

COc1ccc2cc(S(=O)(=O)N[C@H](CC(=O)N[C@H](Cc3ccc(CN4[C@H](C)CCC[C@@H]4C)cc3)C(=O)N(C)C(C)C)c3ccc4c(c3)OCO4)ccc2c1
active: [1] 27.8 µM | [3] 0.966 µM | [5] 24.9 µM | [8] 19.1 µM | [9] 7.64 µM
inactive: [2] | [4] | [6] | [7] | [10]

C[C@]12CC[C@@H]3c4ccc(O)cc4CC[C@H]3[C@@H]1CC[C@H]2O
active: [5] 13.2 µM
inactive: [1] | [2] | [3] | [4] | [6] | [7] | [8] | [9] | [10]

OC12N=C(c3ccccc3)SC1Cc1cc(Cl)ccc12 (stereo not drawn)
active: [5] 30.1 µM
inactive: [1] | [2] | [3] | [4] | [6] | [7] | [8] | [9] | [10]

CC[C@@H]1C[C@H](N(Cc2cc(C(F)(F)F)cc(C(F)(F)F)c2)C(C)=O)c2cc(C(F)(F)F)ccc2N1C(=O)OC(C)C
active: [3] 1.22 µM | [5] 1.37 µM
inactive: [1] | [2] | [4] | [6] | [7] | [8] | [9] | [10]

O=CCCCC=O
active: [1] 30.2 µM | [5] 23.5 µM | [9] 31.9 µM
inactive: [2] | [3] | [4] | [6] | [7] | [8] | [10]

Clc1ccccc1C(c1ccccc1)(c1ccccc1)n1ccnc1
active: [1] 28 µM | [2] 32.6 µM | [3] 36.9 µM | [4] 34.4 µM | [5] 22.5 µM | [6] 39.2 µM | [7] 27.1 µM | [8] 29.1 µM | [9] 4.88 µM | [10] 20 µM

CC(=O)N1CCN(c2ccc(OC[C@H]3CO[C@](Cn4ccnc4)(c4ccc(Cl)cc4Cl)O3)cc2)CC1
active: [3] 2.94 µM | [5] 28 µM
inactive: [1] | [4] | [6] | [7] | [8] | [9] | [10]

CC(C)(c1cc(Br)c(O)c(Br)c1)c1cc(Br)c(O)c(Br)c1
active: [1] 33.1 µM | [2] 19.1 µM | [4] 30.1 µM | [5] 32 µM | [7] 31.9 µM | [9] 25 µM | [10] 31.7 µM
inactive: [3] | [6] | [8]

CC(C)(O)c1ccc(CNC(=O)c2cccnc2Oc2ccc3nonc3c2)cc1
active: [7] 27.5 µM
inactive: [1] | [2] | [3] | [4] | [5] | [6] | [8] | [9] | [10]

COCC(C)OCC(C)OCC(C)O (stereo not drawn)
inactive: [1] | [2] | [3] | [4] | [5] | [6] | [7] | [8] | [9] | [10]

C[C@]12CC[C@@H]3c4ccc(O)cc4CC[C@H]3[C@@H]1CCC2=O
inactive: [1] | [2] | [3] | [4] | [5] | [6] | [7] | [8] | [9] | [10]

Cc1occc1C(=O)Nc1ccc(C(=O)N2CCC(F)(F)/C(=C\C(=O)N3CCC(N4CCCCC4)CC3)c3ccccc32)cc1
active: [3] 10.8 µM
inactive: [1] | [2] | [4] | [5] | [6] | [7] | [8] | [9] | [10]

Cc1oc2c(NC(=O)c3c(Cl)cccc3Cl)cccc2c1C(C)(C)O
active: [3] 15.6 µM | [5] 20 µM | [9] 26.5 µM | [10] 29.4 µM
inactive: [1] | [2] | [4] | [6] | [7] | [8]

c1ccc2ccccc2c1
inactive: [1] | [2] | [3] | [4] | [5] | [6] | [7] | [8] | [9] | [10]

CC(C)(C)c1cc(/C=C2\SC(N)=NC2=O)cc(C(C)(C)C)c1O
active: [1] 20 µM | [2] 33.3 µM | [3] 29.1 µM | [4] 31.1 µM | [5] 29.1 µM | [6] 32 µM | [7] 31.6 µM | [8] 30.7 µM | [9] 0.507 µM
inactive: [10]

Cc1ncc(CO)c(CO)c1O
inactive: [1] | [2] | [3] | [4] | [5] | [6] | [7] | [8] | [9] | [10]

NCc1cccc(C2CCN(C(=O)c3ccc(C#Cc4ccccc4F)o3)CC2)c1
active: [1] 13.3 µM | [2] 28.4 µM | [3] 35.3 µM | [5] 22.3 µM | [6] 34 µM | [7] 27.7 µM | [8] 16 µM | [9] 4.76 µM
inactive: [4] | [10]

CCCCCCCC[Si](OCC)(OCC)OCC
active: [5] 35.4 µM
inactive: [1] | [2] | [3] | [4] | [6] | [7] | [8] | [9] | [10]

Oc1ccccc1
inactive: [1] | [2] | [3] | [4] | [5] | [6] | [7] | [8] | [9] | [10]

CN1C(=O)CC[C@H]1c1cccnc1
inactive: [1] | [2] | [3] | [4] | [5] | [6] | [7] | [8] | [9] | [10]

CCCOC(=O)c1cc(O)c(O)c(O)c1
inactive: [1] | [2] | [3] | [4] | [6] | [7] | [8] | [9] | [10]
active: [5] 6.82 µM

CCCCCCCCCCCC[N+](C)(C)C
active: [1] 14 µM | [2] 16.2 µM | [3] 21.2 µM | [4] 27.1 µM | [5] 12.9 µM | [6] 33.3 µM | [7] 26 µM | [8] 27.6 µM | [10] 4.09 µM
inactive: [9]

CCCCCCCCCC(=O)O
inactive: [1] | [2] | [3] | [4] | [5] | [6] | [7] | [8] | [9] | [10]

Clc1cc(Cl)c2c(c1)N=C1CCCCCN1C2
inactive: [1] | [2] | [3] | [4] | [5] | [6] | [7] | [8] | [9] | [10]

CO[C@H]1/C=C/O[C@@]2(C)Oc3c(C)c(O)c4c(O)c(c(/C=N/N5CCN(C)CC5)c(O)c4c3C2=O)NC(=O)/C(C)=C\C=C\[C@H](C)[C@H](O)[C@@H](C)[C@@H](O)[C@@H](C)[C@H](OC(C)=O)[C@@H]1C
inactive: [1] | [2] | [3] | [4] | [6] | [7] | [8] | [9] | [10]
active: [5] 4.51 µM

O=C(O)Cn1c(=O)n(Cc2ccc(Br)cc2F)c(=O)c2ccc(Cl)cc21
inactive: [1] | [2] | [3] | [4] | [5] | [6] | [7] | [8] | [9] | [10]

CCCCCc1ccc(N)cc1
inactive: [1] | [2] | [3] | [4] | [5] | [6] | [7] | [8] | [9] | [10]

O=C(Nc1ccc(Cl)cc1)Nc1ccc(Cl)c(Cl)c1
active: [1] 2.81 µM | [2] 12.3 µM | [3] 7.14 µM | [5] 5 µM | [7] 12.6 µM | [8] 10.6 µM | [10] 9.41 µM
inactive: [4] | [6] | [9]

Cc1cc(F)ccc1-c1cc(N2CC[C@@H](O)[C@H]2CO)ncc1N(C)C(=O)C(C)(C)c1cc(C(F)(F)F)cc(C(F)(F)F)c1
inactive: [9]
active: [1] 26.5 µM | [2] 26.1 µM | [3] 24.4 µM | [4] 31 µM | [5] 28.3 µM | [6] 30.1 µM | [7] 31.7 µM | [8] 29.2 µM | [10] 22 µM

Cc1cc2c(cc1C(F)(F)F)N(C(=O)Nc1ccc(Oc3cccnc3C)nc1)CC2
inactive: [6] | [7] | [10]
active: [1] 16.6 µM | [2] 30.6 µM | [3] 3.81 µM | [4] 28.3 µM | [5] 13.8 µM | [8] 26.3 µM | [9] 5.04 µM

Cc1c2ccccc2c(C)c2c1ccc1ccccc12
active: [1] 20 µM | [5] 12.6 µM | [8] 20 µM | [9] 20 µM
inactive: [2] | [3] | [4] | [6] | [7] | [10]
